# High-throughput results as filed in PubChem BioAssay.
# Only some compounds are listed: those with a hit (about 18% of all), similar ones and a draw of the others.
# CtBP-E1A blk = qHTS Assay for Inhibitors of the CtBP/E1A Interaction | AID 651724, 2012 | CtBP / adenovirus E1A interaction (AlphaScreen) | AlphaScreen GST-E1A/His-CtBP binding, 1536-well; hits give low values | 0.49% of 340,000 active | activity change, % (test concentration not listed); in the data active = activity change below about -65%; inconclusive = mostly about -30% to -63%
#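 In 5 uL wells, 23 nL compound meets equimolar GST-E1A and His-CtBP (5X stock 125 nM each) for 2 h, 37 °C. Beads (5X, 50 ug/mL) then 1 h, 37 °C, dark.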
# IL-1B inflam inh = qHTS for Inhibitors of Inflammasome Signaling: IL-1-beta AlphaLISA Primary Screen. THP-1 LPS/ATP IL-1B secretion, AlphaLISA, 16 h; hits give low values. activity change, % at 57.5 µM. 4.7% of 360,000 active. AID 743279, 2014; in the data active = activity change below about -50%; inconclusive = mostly about -30% to -49%
#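 Secreted IL-1B measured by AlphaLISA bead assay after 16 h compound exposure of THP-1 cells; compounds (final up to 57.5 uM) added 1 h before LPS (250 ng/mL) and ATP (1.25 mM) stimulation; lower signal means less secretion.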
# TDP1 cell noCPT = qHTS for Inhibitors of human tyrosyl-DNA phosphodiesterase 1 (TDP1): qHTS in cells in absence of CPT | 15% of 420,000 active | AID 686978, 2013 | Potency, µM (series often up to 46.2 µM), for the others: at the highest dose activity change, negative = growth inhibition, hits mostly inhibitors | DT40 Tdp1-/- hTDP1 cells, no CPT, ATP luminescence, 48 h; also: potency is read from the fitted curve at half-maximal effect; nearly all actives have a fitted effect of over 55% in size
#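 DT40 Tdp1-/-;hTDP1 cells, no CPT (DMSO vehicle only), 400 cells/well; compounds pin-transferred; ≥48 hr, 37 °C; CellTiter-Glo 30 min RT dark, luminescence read.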
# Six1-Eya2 blk = qHTS Assay for Inhibitors of the Six1/Eya2 Interaction; Homeobox protein SIX1 (Homo sapiens) + Protein phosphatase EYA2 (Homo sapiens), …; 0.56% of 360,000 active; AlphaScreen GST-Six1/His-Eya2 binding, biochemical; hits give low values; activity change, % (concentration not given with the values); in the data active = activity change below about -65%; inconclusive = mostly about -30% to -63%
# Target sequence (O00167 whole entry, looked up): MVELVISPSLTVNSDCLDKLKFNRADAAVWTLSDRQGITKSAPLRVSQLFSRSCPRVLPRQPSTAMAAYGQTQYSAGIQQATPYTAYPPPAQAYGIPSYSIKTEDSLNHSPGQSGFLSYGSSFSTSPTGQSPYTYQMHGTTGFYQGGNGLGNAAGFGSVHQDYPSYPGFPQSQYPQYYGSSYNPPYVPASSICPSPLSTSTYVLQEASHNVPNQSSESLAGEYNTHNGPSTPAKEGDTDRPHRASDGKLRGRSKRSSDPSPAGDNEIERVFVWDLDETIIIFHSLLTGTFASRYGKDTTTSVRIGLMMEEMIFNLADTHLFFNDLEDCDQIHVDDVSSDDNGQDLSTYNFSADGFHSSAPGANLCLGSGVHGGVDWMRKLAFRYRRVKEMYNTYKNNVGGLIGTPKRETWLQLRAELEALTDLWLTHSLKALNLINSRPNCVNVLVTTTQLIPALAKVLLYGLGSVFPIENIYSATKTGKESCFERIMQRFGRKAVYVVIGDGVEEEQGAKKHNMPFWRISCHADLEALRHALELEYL
# Target sequence (Q15475 whole entry, looked up): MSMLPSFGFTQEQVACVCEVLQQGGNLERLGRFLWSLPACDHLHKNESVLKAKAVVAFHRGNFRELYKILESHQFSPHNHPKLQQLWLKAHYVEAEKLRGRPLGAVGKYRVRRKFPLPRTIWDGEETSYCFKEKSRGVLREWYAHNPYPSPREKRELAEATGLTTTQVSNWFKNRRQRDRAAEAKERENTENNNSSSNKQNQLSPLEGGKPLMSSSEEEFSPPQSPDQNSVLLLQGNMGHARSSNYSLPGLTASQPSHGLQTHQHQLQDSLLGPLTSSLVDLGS
#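 Six1/Eya2 binding was read as AlphaScreen signal after compounds were pinned into GST-Six1 plus His-tagged Eya2 (5X stock 250/500 nM) in pH 8.0 Tris/NaCl/TCEP buffer, beads added, then incubated 1 h, 37 C, dark.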
# TDP1 block = qHTS Assay for Inhibitors of Tyrosyl-DNA Phosphodiesterase (TDP1). Potency, µM (doses to about 130 µM), without a hit: top-dose activity change, negative = inhibition, usual class: inhibitors. recombinant TDP1, AlphaScreen DNA substrate cleavage. Tyrosyl-DNA phosphodiesterase 1 (Homo sapiens), Q9NUW8. 0.28% of 350,000 active; also: potency is read from the fitted curve at half-maximal effect; nearly all actives have a fitted effect of over 40% in size
#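 E. coli-derived human Tdp1, 1 nM final. Cpd preinc 15 min RT; substrate 15 nM final, 5 min RT; AS bead mix 10 ug/ml final, 10 min RT. Signal loss = tyrosine-FITC cleavage. No-enzyme wells = max signal.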
# TDP1 cell CPT = qHTS for Inhibitors of human tyrosyl-DNA phosphodiesterase 1 (TDP1): qHTS in cells in presence of CPT; chicken DT40 Tdp1-/-;hTDP1 cells + 20 nM CPT, ATP luminescence, 48 h; Potency, µM (highest dose often 46.2 µM), inactives show at the highest dose activity change, negative = growth inhibition, most hits filed as inhibitors; 12% of 420,000 active; also: potency is read from the fitted curve at half-maximal effect; nearly all actives have a fitted effect of over 55% in size
#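 Chicken DT40 Tdp1-/- cells stably complemented with human TDP1 were seeded at 400 cells/well in medium containing 20 nM camptothecin, exposed to pin-transferred compounds, and grown at 37 °C for at least 48 hr. Viability was read as ATP luminescence.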
# Active calls of the source: *; i = inactive; ? = inconclusive; / = not tested or not shown; [ ] = dose if it differs, or a comment. Unless noted, calls follow the shape of the dose curve; as a rule, active = well fitted curve in the direction sought with a large enough effect; inconclusive = small, poorly fitted or top-dose-only effect, or another doubt; inactive = no such curve, though single readings can be large; an effect the other way counts as inactive or inconclusive. % is scaled to controls: 0 for no effect and ±100 for the full control effect.
SMILES,CtBP-E1A blk,IL-1B inflam inh,TDP1 cell noCPT,Six1-Eya2 blk,TDP1 block,TDP1 cell CPT
CC(C)CCNC(=O)c1ccc(Cn2c(=O)c3cccn3c3cccnc32)cc1,/,/,0.517µM*,/,-10.3%,?
COc1ccc(CNC(=O)CCc2cn(Cc3cc(C)ccc3C)c3ccccc23)cc1OC,/,/,5.8µM*,/,2.6%,4.61µM*
Cc1cccc(NC(=O)CN2C(=O)C3(SCC(=O)N3c3ccccc3)c3ccccc32)c1 (stereo not drawn),/,/,?,/,5.3%,23.1µM*
CN1CCN(C(=O)c2cc(S(=O)(=O)Nc3ccccc3F)c(Cl)cc2Cl)CC1,-4.8,-0.8,-12.7%,6.5,2.9%,-4.9%
CCSc1nnc(NC(=O)[C@@H](NC(=O)c2cccc(C)c2)C(C)C)s1,6.0,19.3,-18.4%,9.1,-2.7%,-13.0%
C/C(=N\NC(=O)C12CCC(C)(C(=O)O1)C2(C)C)c1ccccc1O (stereo not drawn),?,223.0,13µM*,-3.4,/,16.4µM*
Cc1ccc(NC(=O)CCNS(=O)(=O)c2ccc3c(c2)CCN3C(=O)C2CC2)c(Cl)c1,/,/,4.11µM*,/,-1.1%,5.17µM*
C/C(=N\NC(=O)c1ccn(C)n1)c1ccc(NC(=O)C2CCCC2)cc1,-4.5,58.5,18.4µM*,1.4,5.1%,-13.6%
Cc1ccc(C)c(CN2CCCN(CC(=O)Nc3ccc(C)c(C)c3)S2(=O)=O)c1,/,/,16.4µM*,/,0.0%,?
COc1ccc(N2CCN(C(=O)CS(=O)(=O)c3cccc4nsnc34)CC2)cc1,/,/,-28.5%,/,-1.1%,-13.8%
Cc1ccc(NC(=O)COC(=O)C2(c3ccc(Cl)cc3)CCCC2)cc1,1.1,?,23.1µM*,9.0,-8.1%,23.1µM*
CS(=O)(=O)Nc1cccc(NC(=O)C2Cc3c(-c4cccc(C(N)=O)c4)ccnc3O2)c1 (stereo not drawn),-24.3,-10.2,-2.7%,-1.2,/,-13.5%
CC(C)N(C(=O)[C@H]1C[C@H](CC(=O)NCCC2=CCCCC2)C(=O)N2CCc3c([nH]c4cc(-c5ccco5)ccc34)[C@]12C)C(C)C,-18.1,-68.7*,?,-18.7,3.5%[56.1 µM],?
CC(=O)N(C)c1ccc(NS(=O)(=O)c2cc(Cl)ccc2Cl)cc1,1.3,17.5,1.5%,1.3,-3.6%,18.7%
CC(C)(C)C(=O)CSc1ncccn1,-19.9,16.2,3.4%,2.2,3.5%,26.3%
O=C(COC(=O)c1cc([N+](=O)[O-])ccc1N1CCOCC1)c1ccc(OC(F)F)cc1OC(F)F,0.0,?,?,-3.2,0.0%,?
NC(=O)c1cc(S(=O)(=O)NCC2CCC(C(=O)Nc3ccc(Cl)cc3)CC2)cs1 (stereo not drawn),/,/,?,/,2.6%,?
ClCc1nc2ccccc2c2ccccc12,4.1,-7.9,2.59µM*,0.8,9.9%,4.11µM*
COc1ccc(Nc2oc(COc3ccccc3F)nc2C#N)cc1,-0.9,-2.4,13µM*,-9.4,4.9%,?
Cc1cnc(NC(=O)CCN2C(=O)C3CCCCC3C2=O)s1 (stereo not drawn),1.7,?,-4.2%,0.0,6.9%,20.1%
O=C(CSc1ccc2nnc(-c3ccncc3)n2n1)Nc1nccs1,-2.7,8.2,-12.1%,-1.2,2.3%,-6.4%
CCOc1ccc(/C=C2\SC(=S)N(CCC(=O)Nc3ccc(C(=O)O)cc3)C2=O)cc1,-29.9,-15.4,9.9%,-3.5,/,0.2%
COc1ccc(NC(=O)C23CCC(C)(C(=O)O2)C3(C)C)cc1 (stereo not drawn),-0.2,-21.2,-9.2%,-1.3,9.3%,-11.7%
COc1cccc(-c2c(-c3cc(OC)cc(OC)c3)n(C)c3ccc(-c4ccc5[nH]ccc5c4)cc23)c1,-20.9,-5.6,?,-7.9,2.0%,?
COc1ccc(C(=O)N[C@H](C(=O)OCc2nc3ccsc3c(=O)[nH]2)C(C)C)cc1,-9.7,23.6,-1.7%,3.3,-6.1%[0.505 µM],8.4%
SMILES,CtBP-E1A blk,IL-1B inflam inh,TDP1 cell noCPT,Six1-Eya2 blk,TDP1 block,TDP1 cell CPT
O=[N+]([O-])c1ccc(C2CC(c3ccccc3)=Nc3ccccc3S2)cc1 (stereo not drawn),/,-19.5,20.6µM*,-10.4,9.6%,?
O=c1[nH]c(CSc2nnc(-c3ccco3)n2-c2ccccc2)nc2sc3c(c12)CCC3,/,/,/,/,2.1%,/
COc1ccc(/C=N/n2c(N)nc3ccccc32)cc1OC,-14.6,-60.1*,-23.1%,-22.3,5.3%,-14.8%
COC(=O)\C(C(C)=O)=C(/C=C/C=C/N(C)C)N(C)C,5.7,14.4,-5.2%,-9.8,22.4µM*,-3.1%
CCN1C(=O)S/C(=C\c2ccc(N3CCOCC3)cc2C)C1=O,4.6,-54.2*,16.4µM*,-0.4,-3.1%,14.6µM*
O=C(CSc1nc2ccccc2c(=O)[nH]1)N1CCN(c2ccccc2F)CC1,-3.2,25.9,18.4µM*,1.9,14.2%,?
O=C(CN1CCN(CC(=O)Nc2ccc3c(c2)OC2(CCCCC2)O3)CC1)Nc1cccc(F)c1,23.0,/,16.4µM*,-16.6,/,23.1µM*
CCN(CC)CCN(C(=O)c1ccco1)c1nc2c(C)cccc2s1,/,/,20.6µM*,/,12.4%,14.6µM*
Cc1ccc(S(=O)(=O)NCC(=O)OCCOc2ccccc2F)cc1,/,0.1,-11.4%,4.8,-2.7%,12.6%
Oc1[nH]c(N=C2N=c3ccccc3=N2)c2ccccc12,?,-97.8*,0.92µM*,?,11.4%,0.581µM*
CCOC(=O)C1CCN(c2nc3ccccc3nc2C(C#N)C(=O)OCCOC)CC1 (stereo not drawn),0.0,-10.0,?,-3.5,2.0%,?
O=C(NC12CC3CC(CC(C3)C1)C2)c1ccc(COc2ccc(Cl)cc2[N+](=O)[O-])o1,-4.2,?,?,-15.8,5.9%,?
COc1ccc(OC)c(C(=O)CCCCC(=O)c2cc(OC)ccc2OC)c1,3.3,6.5,18.4µM*,-1.8,/,?
